Experimental data from ChEMBL document CHEMBL4513216, “Probing the Open Global Health Chemical Diversity Library for Multistage-Active Starting Points for Next-Generation Antimalarials” (ACS Infect Dis, 2020).
The campaign covered roughly 68,000 compounds. About 2,700 (4%) showed an effect of 50% or more. Shown is part of a subset that was picked to be rich in strong results.

System: Plasmodium berghei
Assay: Screen against P. berghei liver stage (PbLuc), transformed with Luciferase, at 2uM
Assay type: functional, HepG2
Conditions: tested at 2 uM

Row | Compound | INHIBITION
1 | CC(C)(NCC(=O)NCCC#N)c1ccc2c(c1)OCCO2 | -9.66%
2 | COc1ccc(C2(NCc3c(C)nc4c(C)cccn34)CCCC2)cc1 | -43.11%
3 | CNC(=O)[C@@H]1C[C@H](N)CN1S(=O)(=O)c1cc(C)c(Cl)cc1C | 25.45%
4 | CC(C)c1n[nH]c(C2CN(C(=O)CCc3cscn3)CCO2)n1 (centres undefined) | 53.33%
5 | CC(Cc1ccccc1Cl)NC(=O)Nc1cnn(CC(N)=O)c1 (centres undefined) | -7.81%
6 | COc1ccc(F)cc1-n1cnc(CCNC(C)=O)c1 | 45.82%
7 | CC(C)C(=O)N1CC2(CCN(CC(C)(C)C)CC2)C1 | 50.72%
8 | Cc1cc(CN(C)C(=O)CN2CCCCCC2=O)no1 | 33.35%
9 | CN(C)Cc1ccc(C2CCCCN2C(=O)c2cccnn2)cc1 (centres undefined) | -9.15%
10 | COCc1cnc2n1CCN(C(=O)c1cnc3ccccc3c1)C2C (centres undefined) | -17.69%
11 | CCCc1n[nH]c(C2CN(Cc3nnc(C4CC4)n3C)CCO2)n1 (centres undefined) | 30.05%
12 | CN(Cc1ccco1)C(=O)NCc1ccnc(SC(C)(C)C)c1 | 53.29%
13 | O=C(c1c[nH]c(=O)[nH]1)N1CCc2ccccc21 | -63.68%
14 | Cc1ccc(C2CN(C(=O)NCc3nnc4ccccn34)CCO2)o1 (centres undefined) | 26.03%
15 | Cc1cccn2c(CNC(C)CCc3ccc(O)cc3)cnc12 (centres undefined) | -19.78%
16 | CC(C)Nc1ncc(-c2csc(NC(=O)C[C@H]3COCCN3)n2)cn1 | 22.1%
17 | CC(=O)N1N=C(c2cccs2)OC1C(=O)Nc1ccc(C(C)C)cc1 (centres undefined) | 19.09%
18 | Cn1cc(CN2CCCC(CCc3ccc(F)c(F)c3)C2)cn1 (centres undefined) | 64.2%
19 | COc1ccc(C)cc1CN1CCn2cccc2C1C (centres undefined) | 23.27%
20 | CCC(C)NC(=O)NCc1cc2n(n1)CCCN(C1CCCCC1)C2 (centres undefined) | -15.12%
21 | Cc1cc(C)nc(C2CCN(c3ccncn3)C2)n1 (centres undefined) | 80.06%
22 | Cc1nnc(N2CCOC(C)(C(=O)NC3CCCC3)C2)c2ccccc12 (centres undefined) | 51.88%
23 | CCn1ncc2c1C(COCC1CC1)N(Cc1ccccn1)CC2 (centres undefined) | 1.74%
24 | CCS(=O)(=O)NCC(Cc1cccc(F)c1)N1CCNC1=O (centres undefined) | -35.92%
25 | CC(C)CN1CCC2(CC1)CN(C(=O)C(C)C)C2 | 16.12%
26 | CC(C)(C)Oc1ccc(NCC(=O)NCc2ccco2)cc1 | -62.92%
27 | CC(=O)NC(C)C1=CCCN(Cc2ccc(C(=O)O)cc2)C1 (centres undefined) | 43.44%

Row | Compound | INHIBITION
28 | CCOc1cc(C(=O)N2CCCC(c3noc(C(C)C)n3)C2)ccn1 (centres undefined) | 64.16%
29 | O=C(CN1C(=O)CCC1=O)N1CCC(S(=O)(=O)Cc2ccco2)CC1 | 53.81%
30 | COc1ccccc1C(=O)N1CC(=O)N(Cc2ccco2)CC(O)C1 (centres undefined) | -8.2%
31 | CCn1cc(NC(=O)c2cccc(OCC(F)(F)F)n2)cn1 | -44.13%
32 | O=C(CCN1CCCC1c1cccs1)N1CCc2sccc2C1 (centres undefined) | 7.54%
33 | CC(C)(C)N1CCN(C(=O)Nc2cc(C(F)(F)F)c[nH]c2=O)CC1 | -32.3%
34 | N#CCc1cccc(C(=O)N2CCN(CC(O)c3ccccc3)CC2)c1 (centres undefined) | 29.42%
35 | CN(Cc1ccco1)C(=O)NCc1nnc2n1CCC2 | -18.86%
36 | COc1ccc(C(=O)N2CCCCC2c2ccccn2)c(OC)n1 (centres undefined) | 21.05%
37 | O=C(c1cccnc1)N1CCCC1c1cc[nH]n1 (centres undefined) | 40.31%
38 | COCC(Nc1ncnc2sc(C(=O)O)c(C)c12)c1ccnn1C (centres undefined) | -1.87%
39 | CC(C)C(=O)NCCNC(=O)C(C)OCC(F)(F)F (centres undefined) | 57.76%
40 | CCCN(CC(=O)NC)C(=O)c1ccc(-c2nc(C)cs2)cc1 | 46.98%
41 | CCCc1n[nH]c(C2CN(C(=O)CCn3ccccc3=O)CCO2)n1 (centres undefined) | 60.09%
42 | CCN(CC)S(=O)(=O)N1C[C@@H](O)[C@H](Oc2cccc(F)c2)C1 | 16.01%
43 | CN(C)S(=O)(=O)N1CCC(C(O)c2ccc(Cl)cc2)CC1 (centres undefined) | 24.36%
44 | CCc1nc(C2CCCN(C(=O)c3ccc4[nH]cnc4c3)C2)no1 (centres undefined) | 52.52%
45 | CN1CCC(NC(=O)Nc2cnn(-c3ccccc3Cl)c2)C1=O (centres undefined) | 15.75%
46 | Cc1ccc(CN(C(=O)NC2CCS(=O)(=O)C2)C2CC2)o1 (centres undefined) | 1.88%
47 | COc1ccc(CNC(=O)N2CCCC(Nc3ccccc3)C2)cn1 (centres undefined) | 17.48%
48 | CC(C)n1cc(CN2CCCN(C(=O)C(C)n3cccn3)CC2)cn1 (centres undefined) | -86.2%
49 | CC(C)c1ncncc1C(=O)N1CCCN(Cc2ccccc2)CC1 | 56.02%
50 | CCc1nc(C2CCCN2CCCS(N)(=O)=O)no1 (centres undefined) | 22.29%
51 | CCOc1ccc(Br)cc1-c1cc(N)[nH]n1 | 9.66%
52 | COCCN1CCC2(CC1)CN(CCn1cccn1)C(=O)CO2 | 20.2%
53 | Cc1nccn1-c1ccc(=O)n(CCNC(=O)c2cccs2)n1 | -47.31%
54 | CC(=O)Nc1nc(C(=O)NCc2ccc(N3CCOC(C)C3)nc2)cs1 (centres undefined) | 13.36%
